Consider eight molecules from PubChem BioAssay (NCI).

Test systems include SR leukemia; RPMI-8226 leukemia; OVCAR-8 ovarian; OVCAR-5 ovarian; OVCAR-4 ovarian; SK-OV-3 ovarian; IGROV1 ovarian; OVCAR-3 ovarian; HS 578T breast; NCI/ADR-RES ovarian; T-47D breast; BT-549 breast; MDA-MB-435 melanoma; SW-620 colon; MCF7 breast; HCT-116 colon; HCC-2998 colon; KM12 colon.
Common to all, as to assay: NCI-60 one-dose screen, 48 h (100 = growth as untreated, 0 = no growth, -100 = all killed)
Holding throughout (settings): 10 µM unless noted

Compounds without any hit were thinned out: in the full panel of roughly 83,000, 20% have a hit.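 48-hour exposure, single concentration, 96-well plates; percent growth endpoint where 0 means no net growth. Active: below 10.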 Unmarked numbers belong to inactive results. Calls of active or inactive are those of the source.

As for `COC(=O)[C@]12CC[C@@H](C(C)=O)[C@@H]1[C@H]1CC[C@@H]3[C@@]4(C)C/C(=C/c5cccnc5)C(=O)C(C)(C)[C@@H]4CC[C@@]3(C)[C@]1(C)CC2`, the growth is 12.3% with SR leukemia; 2.88% (active) in the experiment with RPMI-8226 leukemia; 38.7% in the experiment with OVCAR-8 ovarian; 114% in the experiment with OVCAR-5 ovarian; 26.7% in the experiment with OVCAR-4 ovarian; 93.7% in the experiment on SK-OV-3 ovarian. The growth was 85.8% with IGROV1 ovarian; 49% with OVCAR-3 ovarian; 74.8% with HS 578T breast; 52.5% in the experiment with NCI/ADR-RES ovarian; 24.4% in the experiment with T-47D breast; 46% with BT-549 breast. For the same molecule, the growth with MDA-MB-435 melanoma is 72.6%; in the experiment with SW-620 colon, 25.3%; in the experiment with MCF7 breast, 19.2%; with HCT-116 colon, 3.92% (active); in the experiment with HCC-2998 colon, 75.8%; in the experiment with KM12 colon it was 60.5%.
Turning to `O=S(=O)(NCCCNc1cc(-c2cn(-c3ccccc3)nc2-c2cccc(O)c2)ccn1)c1ccc(F)cc1`, the growth in the experiment with SR leukemia was 6.17% (active); in the experiment with RPMI-8226 leukemia, 21.4%; with OVCAR-8 ovarian, 23.4%; in the experiment with OVCAR-5 ovarian, 65.5%; in the experiment on OVCAR-4 ovarian, 35.7%; with SK-OV-3 ovarian, 49%. For the same molecule, the growth in the experiment on IGROV1 ovarian is 40.6%; in the experiment on OVCAR-3 ovarian it was 45.8%; in the experiment on HS 578T breast, 24.3%; with NCI/ADR-RES ovarian it was 25.9%; in the experiment with T-47D breast, 14.8%; in the experiment on BT-549 breast, 40.6%. Also, the growth with MDA-MB-435 melanoma was 38.9%; in the experiment on SW-620 colon it was 30.1%; in the experiment with MCF7 breast it was 27.2%; with HCT-116 colon, 23%; in the experiment with HCC-2998 colon, -34.8% (active); with KM12 colon, 24.2%.
In the case of `C=C(C)[C@@H]1CC[C@]2(C)[C@H](CC=C3[C@@H]4CC(C)(C)CC[C@]4(C=O)CC[C@]32C)[C@@]1(C)CCCN`, the growth with SR leukemia was -31.5% (active); with RPMI-8226 leukemia, 14.2%; in the experiment on OVCAR-8 ovarian, 77.8%; in the experiment on OVCAR-5 ovarian, 91.8%; in the experiment on OVCAR-4 ovarian, 85.7%; with SK-OV-3 ovarian, 94.2%. For the same molecule, the growth in the experiment on IGROV1 ovarian is 88.4%; with OVCAR-3 ovarian, 80.1%; in the experiment with HS 578T breast, 96%; with NCI/ADR-RES ovarian, 87.2%; in the experiment on T-47D breast, 79.1%; with BT-549 breast, 87.3%. Further, the growth in the experiment on MDA-MB-435 melanoma is 95.1%; in the experiment on SW-620 colon, 29.5%; in the experiment with MCF7 breast, 39%; in the experiment with HCT-116 colon it was 22.9%; in the experiment with HCC-2998 colon, 40.1%; in the experiment on KM12 colon, 77.3%.
Take `COc1ccc(O)c(-c2cc(-c3ccc(Cl)cc3)c(C#N)c(=O)[nH]2)c1`: the growth in the experiment on SR leukemia is 33.5%; in the experiment on RPMI-8226 leukemia, 62.3%; in the experiment with OVCAR-8 ovarian, 68.3%; with OVCAR-5 ovarian it was 106%; with OVCAR-4 ovarian it was 74.4%; in the experiment with SK-OV-3 ovarian, 82.8%. Moreover, the growth with IGROV1 ovarian was 78.5%; with OVCAR-3 ovarian, 73.4%; in the experiment with HS 578T breast, 58.7%; with NCI/ADR-RES ovarian, 62.5%; with T-47D breast, 57.3%; in the experiment with BT-549 breast, 9.41% (active). Moreover, the growth in the experiment with MDA-MB-435 melanoma is 5.98% (active); with SW-620 colon it was 74.7%; in the experiment with MCF7 breast, 46.6%; in the experiment on HCT-116 colon it was 73.4%; with HCC-2998 colon, 70.6%; with KM12 colon, 57.6%.
Regarding `CCN1CCN(c2nc(C)cc(N(CCCNc3ccnc4cc(Cl)ccc34)Cc3ccco3)n2)CC1`, the growth with SR leukemia was -16.5% (active); with RPMI-8226 leukemia, 8.04% (active); in the experiment on OVCAR-8 ovarian it was 58.5%; in the experiment with OVCAR-5 ovarian, 79.7%; in the experiment with OVCAR-4 ovarian it was 59.7%; in the experiment on SK-OV-3 ovarian, 97.2%. Also, the growth was 51.2% in the experiment with IGROV1 ovarian; 53% in the experiment with OVCAR-3 ovarian; 70.3% in the experiment with HS 578T breast; 55.8% with NCI/ADR-RES ovarian; 68.4% in the experiment with T-47D breast; 54.5% with BT-549 breast. In addition, the growth in the experiment with MDA-MB-435 melanoma is 4.03% (active); in the experiment with SW-620 colon, 39.3%; with MCF7 breast, 32.3%; in the experiment with HCT-116 colon, 42.5%; in the experiment with HCC-2998 colon it was 88%; in the experiment with KM12 colon it was 67.9%.
For `COc1ccc(C2=NN(c3nc(-c4ccc(OC)cc4)c(C#N)c(=O)n3C)C(=O)CC2)cc1`, the growth was 87.2% in the experiment with SR leukemia; 95% with RPMI-8226 leukemia; 101% with OVCAR-8 ovarian; 72.3% with OVCAR-5 ovarian; 105% in the experiment with OVCAR-4 ovarian; 96% in the experiment with SK-OV-3 ovarian. For the same molecule, the growth with IGROV1 ovarian is 96.3%; in the experiment with OVCAR-3 ovarian, 104%; in the experiment with HS 578T breast it was 94.9%; with NCI/ADR-RES ovarian, 101%; with T-47D breast, 92.4%; with BT-549 breast it was 107%. The growth with MDA-MB-435 melanoma is 109%; in the experiment on SW-620 colon, 108%; in the experiment on MCF7 breast, 92%; with HCT-116 colon it was 97.4%; in the experiment on HCC-2998 colon, 91.8%; in the experiment on KM12 colon it was 107%.
In the case of `Cc1[c-]onc1C.Cc1[c-]onc1C.[Ag].[Ag].[NH-]S(=O)(=O)c1ccc(N=Nc2cc(N=Nc3ccc(S([NH-])(=O)=O)cc3)c3c(NC(=O)C(Cl)Cl)cccc3c2OC(=O)C(Cl)Cl)cc1`, the growth in the experiment on SR leukemia was 81.4%; in the experiment on RPMI-8226 leukemia it was 80.4%; in the experiment on OVCAR-8 ovarian, 69.1%; in the experiment on OVCAR-5 ovarian, 125%; in the experiment on OVCAR-4 ovarian, 93.9%; with SK-OV-3 ovarian, 111%. Moreover, the growth with IGROV1 ovarian was 73%; in the experiment on OVCAR-3 ovarian it was 59.7%; in the experiment with HS 578T breast, 85.2%; in the experiment on NCI/ADR-RES ovarian, 96.9%; in the experiment with T-47D breast, -11.9% (active); in the experiment on BT-549 breast, 94.6%. Moreover, the growth in the experiment on MDA-MB-435 melanoma is 74.3%; in the experiment with SW-620 colon, 58.1%; with MCF7 breast, 35.7%; with HCT-116 colon, 71.9%; in the experiment with HCC-2998 colon, 107%; with KM12 colon it was 71.5%.
Take `NC1=NN(c2ccccc2)C(=O)/C1=C/c1ccc(Cl)cc1`: the growth in the experiment on SR leukemia was 94.2%; in the experiment with RPMI-8226 leukemia, 94.8%; in the experiment on OVCAR-8 ovarian, 99%; with OVCAR-5 ovarian it was 98.1%; in the experiment with OVCAR-4 ovarian, 109%; in the experiment with SK-OV-3 ovarian, 96.3%. Moreover, the growth in the experiment on IGROV1 ovarian was 99.4%; in the experiment with OVCAR-3 ovarian it was 108%; in the experiment with HS 578T breast, 106%; with NCI/ADR-RES ovarian it was 103%; in the experiment on T-47D breast it was 74.1%; in the experiment on BT-549 breast, 104%. The growth in the experiment on MDA-MB-435 melanoma is 105%; in the experiment with SW-620 colon, 101%; in the experiment on MCF7 breast it was 96.6%; with HCT-116 colon it was 100%; with HCC-2998 colon, 109%; with KM12 colon, 103%.
